Assay results published in ChEMBL document CHEMBL1961873, “Compounds: GSK PKIS; Assays: Nanosyn kinase panel” (2012).

Legend:
[1] = molecular target: Sphingosine kinase 1 (Homo sapiens) (UniProt Q9NYA1); details: at 1 µM;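 also: mean SPHK1 inhibition value reported from the GSK PKIS kinase panel screen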
[2] = molecular target: T1, Sphingosine kinase 2 (Homo sapiens) (UniProt Q9NRA0); details: at 0.1 µM
T1 sequence (whole entry): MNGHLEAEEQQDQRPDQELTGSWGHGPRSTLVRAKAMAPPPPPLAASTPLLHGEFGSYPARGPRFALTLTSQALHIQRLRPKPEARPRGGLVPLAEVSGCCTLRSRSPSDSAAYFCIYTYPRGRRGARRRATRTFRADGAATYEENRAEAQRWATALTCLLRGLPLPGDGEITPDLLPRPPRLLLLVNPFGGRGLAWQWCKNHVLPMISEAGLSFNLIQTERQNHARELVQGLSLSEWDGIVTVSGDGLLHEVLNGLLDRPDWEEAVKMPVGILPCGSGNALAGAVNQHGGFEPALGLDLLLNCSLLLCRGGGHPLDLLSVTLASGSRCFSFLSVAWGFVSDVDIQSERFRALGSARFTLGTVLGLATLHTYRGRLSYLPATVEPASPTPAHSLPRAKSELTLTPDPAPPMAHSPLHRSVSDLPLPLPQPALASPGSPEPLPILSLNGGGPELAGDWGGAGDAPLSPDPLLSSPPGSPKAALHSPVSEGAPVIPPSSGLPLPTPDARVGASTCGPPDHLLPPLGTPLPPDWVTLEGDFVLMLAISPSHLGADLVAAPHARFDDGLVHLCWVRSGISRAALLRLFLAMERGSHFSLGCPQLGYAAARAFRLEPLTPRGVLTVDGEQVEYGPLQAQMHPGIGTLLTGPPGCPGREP

[3] = molecular target: T1, Sphingosine kinase 2 (Homo sapiens); details: at 1 µM
[4] = molecular target: Casein kinase II subunit alpha (Homo sapiens) (UniProt P68400); details: at 0.1 µM
Chain of Casein kinase II subunit alpha (Homo sapiens) (P68400 whole entry, looked up): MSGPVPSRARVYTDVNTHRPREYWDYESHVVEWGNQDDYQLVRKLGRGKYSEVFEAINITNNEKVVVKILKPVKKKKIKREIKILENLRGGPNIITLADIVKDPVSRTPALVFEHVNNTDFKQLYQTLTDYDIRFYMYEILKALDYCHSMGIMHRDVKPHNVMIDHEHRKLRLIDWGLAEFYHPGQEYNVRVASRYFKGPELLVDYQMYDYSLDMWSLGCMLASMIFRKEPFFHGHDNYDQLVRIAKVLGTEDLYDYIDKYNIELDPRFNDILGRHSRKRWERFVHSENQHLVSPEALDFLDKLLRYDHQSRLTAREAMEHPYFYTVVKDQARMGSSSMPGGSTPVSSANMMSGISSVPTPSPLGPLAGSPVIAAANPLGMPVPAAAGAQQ

[5] = molecular target: Casein kinase II subunit alpha (Homo sapiens) (UniProt P68400); details: at 1 µM
[6] = molecular target: T2, Inhibitor of nuclear factor kappa-B kinase subunit alpha (Homo sapiens) (UniProt O15111); details: at 0.1 µM
T2 sequence (whole entry): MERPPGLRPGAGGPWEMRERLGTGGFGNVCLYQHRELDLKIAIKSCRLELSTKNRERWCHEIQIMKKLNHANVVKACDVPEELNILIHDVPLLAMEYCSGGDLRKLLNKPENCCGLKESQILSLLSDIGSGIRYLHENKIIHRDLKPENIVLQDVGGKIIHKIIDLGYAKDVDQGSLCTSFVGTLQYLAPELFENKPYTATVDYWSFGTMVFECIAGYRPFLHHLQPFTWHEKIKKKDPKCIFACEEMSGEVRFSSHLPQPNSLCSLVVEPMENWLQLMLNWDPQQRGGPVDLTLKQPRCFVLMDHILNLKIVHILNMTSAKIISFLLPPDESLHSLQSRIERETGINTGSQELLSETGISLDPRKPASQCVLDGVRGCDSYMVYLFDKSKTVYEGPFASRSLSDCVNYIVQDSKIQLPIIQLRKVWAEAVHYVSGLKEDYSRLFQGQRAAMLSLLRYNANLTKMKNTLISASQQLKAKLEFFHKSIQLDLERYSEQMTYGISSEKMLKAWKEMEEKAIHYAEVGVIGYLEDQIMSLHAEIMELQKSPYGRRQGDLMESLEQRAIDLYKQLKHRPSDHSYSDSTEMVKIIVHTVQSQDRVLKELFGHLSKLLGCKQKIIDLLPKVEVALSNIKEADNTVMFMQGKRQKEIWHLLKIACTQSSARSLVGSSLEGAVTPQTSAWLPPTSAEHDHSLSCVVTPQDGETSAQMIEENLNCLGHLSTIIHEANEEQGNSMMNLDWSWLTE

[7] = molecular target: T2, Inhibitor of nuclear factor kappa-B kinase subunit alpha (Homo sapiens); details: at 1 µM
[8] = molecular target: T3, Inhibitor of nuclear factor kappa-B kinase subunit beta (Homo sapiens) (UniProt O14920); details: at 0.1 µM
T3 sequence (whole entry): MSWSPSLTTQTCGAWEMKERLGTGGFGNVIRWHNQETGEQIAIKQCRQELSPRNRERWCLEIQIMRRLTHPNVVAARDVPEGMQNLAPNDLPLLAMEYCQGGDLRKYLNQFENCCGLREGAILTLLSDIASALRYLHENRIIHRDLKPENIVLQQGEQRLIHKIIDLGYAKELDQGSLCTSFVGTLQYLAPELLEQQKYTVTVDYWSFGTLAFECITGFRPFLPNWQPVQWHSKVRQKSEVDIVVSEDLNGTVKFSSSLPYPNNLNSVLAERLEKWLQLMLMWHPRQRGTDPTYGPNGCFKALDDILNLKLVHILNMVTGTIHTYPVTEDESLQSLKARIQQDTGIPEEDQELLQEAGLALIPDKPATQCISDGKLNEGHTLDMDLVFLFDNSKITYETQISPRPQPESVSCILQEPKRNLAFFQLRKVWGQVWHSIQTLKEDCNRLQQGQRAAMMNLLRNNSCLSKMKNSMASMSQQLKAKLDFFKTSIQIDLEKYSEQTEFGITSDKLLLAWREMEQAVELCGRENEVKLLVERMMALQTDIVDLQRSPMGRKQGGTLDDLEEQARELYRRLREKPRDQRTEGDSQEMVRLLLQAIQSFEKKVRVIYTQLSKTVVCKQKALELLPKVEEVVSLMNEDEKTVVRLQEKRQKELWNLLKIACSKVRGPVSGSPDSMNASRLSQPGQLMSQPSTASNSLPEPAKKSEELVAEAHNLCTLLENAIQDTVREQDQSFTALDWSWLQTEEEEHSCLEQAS

[9] = molecular target: T3, Inhibitor of nuclear factor kappa-B kinase subunit beta (Homo sapiens); details: at 1 µM
[10] = molecular target: T4, Inhibitor of nuclear factor kappa-B kinase subunit epsilon (Homo sapiens) (UniProt Q14164); details: at 0.1 µM
T4 sequence (whole entry): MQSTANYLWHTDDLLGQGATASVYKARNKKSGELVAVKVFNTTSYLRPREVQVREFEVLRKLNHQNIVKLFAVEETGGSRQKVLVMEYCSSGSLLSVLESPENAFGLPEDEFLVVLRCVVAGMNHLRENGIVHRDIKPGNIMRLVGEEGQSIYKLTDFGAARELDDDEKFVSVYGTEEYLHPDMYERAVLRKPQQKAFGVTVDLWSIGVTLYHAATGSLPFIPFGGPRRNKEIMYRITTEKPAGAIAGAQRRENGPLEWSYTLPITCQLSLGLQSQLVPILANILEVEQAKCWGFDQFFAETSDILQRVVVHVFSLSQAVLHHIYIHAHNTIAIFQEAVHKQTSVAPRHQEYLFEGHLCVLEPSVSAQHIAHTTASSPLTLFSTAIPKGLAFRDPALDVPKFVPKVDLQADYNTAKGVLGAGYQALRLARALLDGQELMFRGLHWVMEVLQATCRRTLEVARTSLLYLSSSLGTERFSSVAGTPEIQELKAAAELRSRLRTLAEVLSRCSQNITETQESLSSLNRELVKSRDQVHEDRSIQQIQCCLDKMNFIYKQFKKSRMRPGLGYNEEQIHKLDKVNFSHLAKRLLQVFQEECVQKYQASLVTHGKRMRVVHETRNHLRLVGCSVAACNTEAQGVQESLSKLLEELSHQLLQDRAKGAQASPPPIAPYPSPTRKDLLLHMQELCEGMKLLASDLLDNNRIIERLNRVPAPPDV

[11] = molecular target: T4, Inhibitor of nuclear factor kappa-B kinase subunit epsilon (Homo sapiens); details: at 1 µM
[12] = molecular target: T5, Serine/threonine-protein kinase Nek1 (Homo sapiens) (UniProt Q96PY6); details: at 0.1 µM
T5 sequence (whole entry): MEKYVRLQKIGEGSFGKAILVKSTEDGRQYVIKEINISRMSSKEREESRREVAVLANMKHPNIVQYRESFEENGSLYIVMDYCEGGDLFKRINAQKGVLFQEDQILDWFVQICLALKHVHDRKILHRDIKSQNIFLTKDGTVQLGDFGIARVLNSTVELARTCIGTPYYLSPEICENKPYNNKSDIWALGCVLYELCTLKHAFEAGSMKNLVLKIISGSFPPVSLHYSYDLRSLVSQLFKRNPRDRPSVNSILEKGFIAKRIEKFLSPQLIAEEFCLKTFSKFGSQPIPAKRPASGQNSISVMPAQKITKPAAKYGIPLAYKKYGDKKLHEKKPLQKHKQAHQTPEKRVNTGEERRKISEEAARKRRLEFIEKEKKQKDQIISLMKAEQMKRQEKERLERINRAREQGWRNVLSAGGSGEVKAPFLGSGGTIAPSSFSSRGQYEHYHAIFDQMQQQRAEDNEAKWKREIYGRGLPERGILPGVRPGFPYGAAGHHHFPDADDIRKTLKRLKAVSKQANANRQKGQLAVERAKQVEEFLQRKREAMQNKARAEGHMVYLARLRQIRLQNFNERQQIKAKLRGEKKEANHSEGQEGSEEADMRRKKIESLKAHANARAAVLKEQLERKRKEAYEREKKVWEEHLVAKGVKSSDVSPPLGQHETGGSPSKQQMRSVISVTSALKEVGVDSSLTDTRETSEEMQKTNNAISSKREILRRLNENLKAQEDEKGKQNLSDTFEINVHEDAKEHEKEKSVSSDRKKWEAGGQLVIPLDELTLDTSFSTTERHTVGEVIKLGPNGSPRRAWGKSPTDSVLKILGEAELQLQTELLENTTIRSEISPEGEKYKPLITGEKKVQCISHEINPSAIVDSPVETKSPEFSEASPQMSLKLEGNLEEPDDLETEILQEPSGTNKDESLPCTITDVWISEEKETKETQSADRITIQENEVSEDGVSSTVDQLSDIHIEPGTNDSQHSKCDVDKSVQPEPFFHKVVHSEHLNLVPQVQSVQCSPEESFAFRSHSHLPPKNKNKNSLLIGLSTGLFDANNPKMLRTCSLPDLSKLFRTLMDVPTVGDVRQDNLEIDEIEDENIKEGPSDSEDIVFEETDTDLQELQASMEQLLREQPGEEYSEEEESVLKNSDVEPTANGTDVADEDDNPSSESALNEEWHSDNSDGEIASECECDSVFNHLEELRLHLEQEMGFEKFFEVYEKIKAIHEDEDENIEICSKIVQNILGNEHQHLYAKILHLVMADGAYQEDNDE

[13] = molecular target: T5, Serine/threonine-protein kinase Nek1 (Homo sapiens); details: at 1 µM
[14] = molecular target: T6, Serine/threonine-protein kinase Nek2 (Homo sapiens) (UniProt P51955); details: at 0.1 µM
T6 sequence (whole entry): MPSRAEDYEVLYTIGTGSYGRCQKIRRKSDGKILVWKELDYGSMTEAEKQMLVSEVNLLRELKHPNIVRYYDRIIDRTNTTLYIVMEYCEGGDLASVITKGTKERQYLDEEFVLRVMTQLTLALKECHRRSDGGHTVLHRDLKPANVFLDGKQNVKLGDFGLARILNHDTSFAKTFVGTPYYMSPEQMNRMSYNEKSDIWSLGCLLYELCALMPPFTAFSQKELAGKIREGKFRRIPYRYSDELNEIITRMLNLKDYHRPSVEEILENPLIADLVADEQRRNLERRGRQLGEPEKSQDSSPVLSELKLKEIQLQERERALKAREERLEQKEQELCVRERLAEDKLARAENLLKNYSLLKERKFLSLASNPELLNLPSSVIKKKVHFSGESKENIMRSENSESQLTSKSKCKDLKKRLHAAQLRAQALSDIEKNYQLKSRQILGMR

[15] = molecular target: T6, Serine/threonine-protein kinase Nek2 (Homo sapiens); details: at 1 µM
[16] = molecular target: Serine/threonine-protein kinase Nek6 (Homo sapiens) (UniProt Q9HC98); details: at 0.1 µM
Chain of Serine/threonine-protein kinase Nek6 (Homo sapiens) (Q9HC98 whole entry): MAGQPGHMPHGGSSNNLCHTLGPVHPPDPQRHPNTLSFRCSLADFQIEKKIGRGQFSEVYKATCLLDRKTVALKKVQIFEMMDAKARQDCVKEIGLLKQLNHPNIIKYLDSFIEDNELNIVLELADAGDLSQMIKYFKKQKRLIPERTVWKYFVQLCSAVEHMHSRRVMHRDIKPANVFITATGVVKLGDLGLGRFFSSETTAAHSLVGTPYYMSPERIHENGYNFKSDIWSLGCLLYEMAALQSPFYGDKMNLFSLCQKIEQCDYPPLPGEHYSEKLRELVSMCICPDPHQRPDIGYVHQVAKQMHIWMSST

[17] = molecular target: Serine/threonine-protein kinase Nek6 (Homo sapiens) (UniProt Q9HC98); details: at 1 µM
[18] = molecular target: Serine/threonine-protein kinase Nek7 (Homo sapiens) (UniProt Q8TDX7); details: at 0.1 µM
Chain of Serine/threonine-protein kinase Nek7 (Homo sapiens) (Q8TDX7 whole entry, looked up): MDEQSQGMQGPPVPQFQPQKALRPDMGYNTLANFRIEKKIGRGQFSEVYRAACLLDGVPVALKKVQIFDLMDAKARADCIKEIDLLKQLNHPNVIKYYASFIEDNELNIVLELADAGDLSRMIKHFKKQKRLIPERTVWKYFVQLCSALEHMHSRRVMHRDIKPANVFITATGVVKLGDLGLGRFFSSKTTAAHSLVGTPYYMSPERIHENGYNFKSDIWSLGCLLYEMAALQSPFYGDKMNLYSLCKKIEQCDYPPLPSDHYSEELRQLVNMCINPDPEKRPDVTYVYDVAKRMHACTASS

[19] = molecular target: Serine/threonine-protein kinase Nek7 (Homo sapiens) (UniProt Q8TDX7); details: at 1 µM
[20] = molecular target: T7, Serine/threonine-protein kinase Nek9 (Homo sapiens) (UniProt Q8TD19); details: at 0.1 µM;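 also: reported value is the mean percent inhibition of NEK9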
T7 sequence (whole entry): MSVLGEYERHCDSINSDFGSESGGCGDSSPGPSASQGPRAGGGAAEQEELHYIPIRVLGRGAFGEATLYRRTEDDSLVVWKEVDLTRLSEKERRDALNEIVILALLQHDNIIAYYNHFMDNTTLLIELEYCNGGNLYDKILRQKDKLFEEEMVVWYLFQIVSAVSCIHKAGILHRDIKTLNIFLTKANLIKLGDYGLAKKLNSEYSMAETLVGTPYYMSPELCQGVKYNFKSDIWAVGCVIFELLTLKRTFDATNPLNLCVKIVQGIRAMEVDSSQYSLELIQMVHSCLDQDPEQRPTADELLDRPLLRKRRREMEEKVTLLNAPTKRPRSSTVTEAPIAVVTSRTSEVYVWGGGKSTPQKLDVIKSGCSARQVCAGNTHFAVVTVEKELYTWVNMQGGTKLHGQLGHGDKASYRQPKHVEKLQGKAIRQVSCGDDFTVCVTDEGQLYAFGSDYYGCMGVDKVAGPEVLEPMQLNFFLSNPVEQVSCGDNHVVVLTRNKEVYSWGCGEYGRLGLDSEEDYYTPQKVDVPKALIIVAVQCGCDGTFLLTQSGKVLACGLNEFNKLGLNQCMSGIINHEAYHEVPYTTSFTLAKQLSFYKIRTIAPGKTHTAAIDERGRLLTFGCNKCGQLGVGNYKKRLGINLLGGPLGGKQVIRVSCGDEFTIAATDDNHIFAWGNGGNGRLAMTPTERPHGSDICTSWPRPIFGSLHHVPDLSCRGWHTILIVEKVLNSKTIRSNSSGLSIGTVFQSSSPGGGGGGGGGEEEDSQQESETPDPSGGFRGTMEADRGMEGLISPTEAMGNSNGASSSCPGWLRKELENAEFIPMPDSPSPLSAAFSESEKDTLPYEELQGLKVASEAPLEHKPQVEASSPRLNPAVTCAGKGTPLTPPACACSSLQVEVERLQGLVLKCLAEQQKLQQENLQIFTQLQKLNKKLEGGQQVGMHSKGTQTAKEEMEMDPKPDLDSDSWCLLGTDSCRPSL

Chain of Sphingosine kinase 1 (Homo sapiens) (Q9NYA1 whole entry): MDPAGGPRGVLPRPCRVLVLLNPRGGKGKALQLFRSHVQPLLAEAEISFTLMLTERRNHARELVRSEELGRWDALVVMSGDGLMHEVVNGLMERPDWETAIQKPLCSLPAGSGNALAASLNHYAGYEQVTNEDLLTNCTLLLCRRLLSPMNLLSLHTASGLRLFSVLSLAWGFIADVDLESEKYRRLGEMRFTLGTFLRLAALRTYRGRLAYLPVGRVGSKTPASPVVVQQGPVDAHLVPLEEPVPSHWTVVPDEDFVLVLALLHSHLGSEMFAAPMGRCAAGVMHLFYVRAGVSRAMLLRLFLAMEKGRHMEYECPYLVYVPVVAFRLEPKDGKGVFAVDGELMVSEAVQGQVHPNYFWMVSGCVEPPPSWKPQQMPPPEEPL

CNC(=O)c1cncc(/C=C/c2c(Cl)cccc2Cl)c1
inhibition [1]: -1.49% | inhibition [2]: 0.89% | inhibition [3]: -2.09% | inhibition [4]: 16.9% | inhibition [5]: 14.9% | inhibition [6]: 1.91% | inhibition [7]: 0.72% | inhibition [8]: 7.67% | inhibition [9]: 11.4% | inhibition [10]: 5.94% | inhibition [11]: 6.17% | inhibition [12]: 2.78% | inhibition [13]: 1.83% | inhibition [14]: 4.53% | inhibition [15]: 3.38% | inhibition [16]: 1.11% | inhibition [17]: 4.76% | inhibition [18]: 4.23% | inhibition [19]: 9.84% | inhibition [20]: 5.43%
